# Bioassay records: PubChem BioAssay, National Center for Advancing Translational Sciences (NCATS)
# Most compounds without a hit are left out; they make up all but 3.9% or so of the library.
# D1 ag: agonists of human D1 dopamine receptor; AID 504660; P21728; activation, % at 2 µM; HEK293 T-REx D1 cells, calcium flux, agonist mode; 1% of 360,000 active; in the data active means activation above about 30%; further: 0% is about no effect
#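 Tetracycline-induced HEK293 TREx D1 cells, force-coupled to calcium signalling, were dye-loaded with a no-wash calcium kit. Compound was pin-added after a 10 s baseline. Fluorescence was read kinetically at 1 cycle/s for 180 s, with calcium rises flagged as agonism.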
# USP2a inh: blocks human ubiquitin-specific protease USP2a. USP2 core, Ub-CHOP2 coupled fluorogenic reporter, 485/531. 0.01% of 330,000 active. Potency, µM (series often up to 38.3 µM), inactives show at the highest dose activity change, negative = inhibition, hits mostly inhibitors;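 further: potency means the concentration at half of the fitted maximal effect; plate controls were DMSO wells for no effect and full inhibition by NEM control for full effect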
#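 Cell-free coupled assay: 10nM USP2 core preincubated 30min RT with compound in Tris-HCl pH 8.0/CaCl2/CHAPS buffer, then 25nM Ub-CHOP2 and 25nM reporter substrate; fluorescence (Ex 485/Em 531) read after 60min RT, normalized to NEM inhibition, concentration-response curves fitted.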
# D1 antagonist: antagonists of human D1 dopamine receptor | P21728 | HEK293 TREx D1 cells, calcium flux, dopamine EC80; active compounds read low | activity change, negative = inhibition, % at 10 µM | 3.2% of 360,000 active; in the data active means activity change below about -30%; further: on the % scale 0 is the no-effect control and ±100 the full control effect
#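 Using tetracycline-induced force-coupled D1 Hek293 cells and a calcium dye, signals were followed for 180 s after compound, then for 180 s after EC80 dopamine, to detect inhibitors.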
# D1 potentiator: potentiators of human D1 dopamine receptor; P21728; HEK293 TREx D1 cells, calcium flux, dopamine EC20 potentiation; potentiation, % at 10 µM; 0.036% of 360,000 active; AID 504651; in the data active means potentiation above about 30%; further: 0% is about no effect
# GALK inh: inhibitors of human galactokinase; P51570; Purified GALK, Kinase-Glo residual ATP luminescence; Potency, µM (top dose mostly 57.5 µM), inactives show at the top dose activity change, negative = inhibition, most hits filed as inhibitors; 0.007% of 270,000 active; AID 1868; further: potency means the concentration at half of the fitted maximal effect; on the % scale 0 is the no-effect control and ±100 the full control effect
#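 Galactose (100 uM) and ATP (35 uM) were turned over by 5 nM GALK for 1 h at RT. Kinase-Glo Plus then converted the remaining ATP into a luminescent signal.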
# Eya2 phos inh: inhibitors of human Eya2 phosphatase activity. recombinant Eya2, OMFP fluorescence dephosphorylation (OMFP is methylfluorescein phosphate). Potency, µM (doses to about 76.9 µM), without a hit: at the highest dose activity, negative = inhibition, most hits filed as inhibitors. 0.006% of 330,000 active. AID 488837; further: potency means the concentration at half of the fitted maximal effect; on the % scale 0 is the no-effect control and ±100 the full control effect
# Target sequence (O00167 whole entry, looked up): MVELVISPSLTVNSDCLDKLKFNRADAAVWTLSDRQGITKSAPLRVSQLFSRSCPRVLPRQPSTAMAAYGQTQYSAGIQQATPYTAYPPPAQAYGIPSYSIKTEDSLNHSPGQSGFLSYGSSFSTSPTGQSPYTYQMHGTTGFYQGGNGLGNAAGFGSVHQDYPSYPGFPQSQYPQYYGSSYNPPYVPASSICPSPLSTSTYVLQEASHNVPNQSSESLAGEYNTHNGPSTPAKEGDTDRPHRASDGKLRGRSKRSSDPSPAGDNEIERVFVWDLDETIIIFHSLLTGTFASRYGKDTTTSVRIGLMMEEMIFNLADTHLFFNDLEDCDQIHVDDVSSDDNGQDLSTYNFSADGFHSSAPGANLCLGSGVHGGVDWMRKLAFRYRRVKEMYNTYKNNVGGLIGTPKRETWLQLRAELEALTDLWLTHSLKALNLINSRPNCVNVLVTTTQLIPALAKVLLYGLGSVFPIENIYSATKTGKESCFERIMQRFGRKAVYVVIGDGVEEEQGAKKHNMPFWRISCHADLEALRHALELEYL
#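 Eya2 protein (added as 0.2 uM solution) was preincubated with compound for 10 min at ambient temperature in 50 mM HEPES pH 7.5, 50 mM NaCl, 5 uM MgCl2, 0.05% BSA, 1 mM DTT. OMFP (added at 50 uM) then reacted 10 min; fluorescence read at 485/525 nm.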
# The depositor's hits bear a star; ? = inconclusive; / = not tested or not shown. Unless noted, the call rests on the fitted dose curve; in most records, active means well fitted inhibition curve with a large enough effect; inconclusive means small, poorly fitted or top-dose-only effect, or effect the other way; inactive means flat fitted curve, though single readings scatter.
SMILES,D1 ag,USP2a inh,D1 antagonist,D1 potentiator,GALK inh,Eya2 phos inh
CNC(=O)C1CCC(Cn2c(=O)c3sccc3n(CC(=O)NCc3ccc(F)cc3)c2=O)CC1 (configuration not stated),2,/,1,-2,/,/
Cc1ccc2nc(N3CCN(c4ccccc4F)CC3)c3nnnn3c2c1,2,/,-11,-1,/,/
O=C(NNC(=S)NC(=O)c1ccc(Br)cc1)c1cccc([N+](=O)[O-])c1,32*,2%,-5,-1,3%,1%
N/C(Cc1nc(-c2ccc(Br)cc2)cs1)=N\O,2,1%,-47*,7,0%,5%
CCN(C(=O)CSc1nc(C)nc2sc(C)c(C)c12)C1CCS(=O)(=O)C1 (configuration not stated),0,1%,-33*,0,/,-6%
Cc1c(Cl)cccc1NC(=O)NCCOCCn1c(=O)oc2ccccc21,0,/,-1,4,/,/
CCN(Cc1ccccc1)C(=O)Cn1c(=O)oc2cc(S(=O)(=O)N3CCCCCC3)ccc21,6,/,-16,-2,/,/
Cc1ccc(C)c(Nc2nn3c(=O)c4ccc(C(=O)NCc5ccccc5)cc4nc3s2)c1,0,/,-3,-2,/,/
O=C(O)c1ccccc1C(=O)Nc1cccc([N+](=O)[O-])c1,2,6%,-7,5,0%,-13%
CCOc1cc2sc(N3CCC(C(=O)Nc4ccc(C)cc4)CC3)nc2cc1Br,1,/,-58*,-4,/,/
COC(=O)C1=C(N)c2c(F)cccc2C1(C#N)c1ccccc1 (configuration not stated),0,-2%,-32*,-5,1%,-2%
CS(=O)(=O)N(CC(=O)NCc1ccccc1)C1CCCCC1,-1,0%,-61*,-14,-3%,3%
CC(C)CC(=O)Nc1cccc(C(C)O)c1 (configuration not stated),2,0%,-31*,-3,5%,8%
CCCC[n+]1ccn(-c2nc3ccccc3nc2[N-]S(=O)(=O)c2ccc(Cl)cc2)c1,6,-1%,-40*,13,/,-12%
COc1ccc(OCCCn2c(=O)oc3ccc(C)cc32)cc1,73*,/,-32*,2,/,/
N#Cc1ccc(C(=O)Nc2ccc3c(c2)N(C2CCCC2)C(=O)c2ccccc2S3)cc1,7,/,3,-2,/,/
CCOC(=O)N1CCN(C(=O)CN(c2cc(C)ccc2OC)S(=O)(=O)c2ccc(C)cc2)CC1,3,/,-38*,-2,/,/
Cc1cc(C)c(S(=O)(=O)NCc2nc3nc(C)cc(C)n3n2)c(C)c1,3,3%,-13,1,/,12%
O=C(COC(=O)/C=C/c1ccc(C(F)(F)F)cc1)NC1CCCC1,5,2%,-49*,-8,1%,1%
COc1ccccc1CNS(=O)(=O)c1cc(-c2cc(C)no2)ccc1C(C)C,18,-1%,-38*,-6,4%,12%
O=C(CSc1ccsc1[N+](=O)[O-])N1CCN(c2ccc(Cl)cc2)CC1,3,-7%,4,4,0%,-7%
O=C(CNC(=O)c1ccncc1)OC(C(=O)Nc1cc(C(F)(F)F)ccc1Cl)c1ccccc1 (configuration not stated),1,/,21,5,/,/
Cc1ccc(-c2noc(CCC(=O)NCCCN3CCN(c4ccc(F)cc4)CC3)n2)cc1,25,-1%,-83*,-14,7%,-2%
Nn1c(SCC(=O)Nc2ccc3c(c2)OCCO3)nnc1-c1ccccn1,1,/,-36*,-4,-3%,/
Cc1cc(C)c2ccc3c(C)c(C)nc3c2[nH]1,5,-1%,-47*,-4,1%,3%
SMILES,D1 ag,USP2a inh,D1 antagonist,D1 potentiator,GALK inh,Eya2 phos inh
Cc1ccc(C)c(NC(=O)CSc2ccc3nc(-c4ccccc4)cn3n2)c1,1,/,-1,-2,/,/
Cc1nc2ccccn2c(=O)c1CCN1CCC(C(=O)c2ccc(F)cc2)CC1,1,2%,-34*,-6,0%,2%
CC1(C)C(=O)N(CCN2CCC(C(=O)c3ccc(F)cc3)CC2)c2ccccc21,7,-2%,-62*,-7,/,-9%
COc1cccc(CNC(=O)c2cccc(NC3=NC4CS(=O)(=O)CC4S3)c2)c1 (configuration not stated),4,0%,3,-1,/,13%
CC(C)c1ccc(NC(=O)C2=CC=CN3CCS(=O)(=O)N=C23)cc1,14,-1%,-32*,-6,/,21%
O=C(COC(=O)c1cc(S(=O)(=O)NCc2ccccc2)ccc1O)c1cc2ccccc2o1,2,1%,-62*,-4,-1%,8%
CC1CCN(CCCNC(=O)c2ccc3c(=O)n(CCc4ccccc4)c(=O)[nH]c3c2)CC1,3,-1%,-42*,-1,-3%,9%
CC(C)CN(CC(C)C)S(=O)(=O)N1CCC(C(=O)NC2CCCCCCC2)CC1,5,-7%,-36*,0,0%,-2%
C=CCN1C(=O)/C(=C2/Sc3ccc(OC)cc3N2C)SC1=Nc1ccccc1,2,6%,-3,-2,12%,-6%
CCOc1ccc(-n2c(=O)c3c4c(sc3n(CC(=O)NC(C)CC)c2=O)CCCC4)cc1 (configuration not stated),-1,/,5,1,/,/
Cc1cc(C)c2c(N)c(-c3nnc(SCc4ccc(Cl)cc4)n3C)sc2n1,0,3%,-39*,3,6%,?
COc1ccc2nc(SCC(=O)NC3CCCCC3C)[nH]c2c1 (configuration not stated),0,-2%,-40*,-15,/,-14%
Cc1onc(-c2c(F)cccc2Cl)c1C(=O)c1ccccc1O,9,-1%,-41*,-11,/,-5%
CC(=O)c1c(C)[nH]c(C(=O)COC(=O)c2ccc(Cl)nc2)c1C,12,2%,-41*,-6,/,4%
COCCn1c(N)c(Sc2ccc(C)cc2)c(=O)[nH]c1=O,3,2%,1,0,1%,22%
CCOc1ccc(C(=O)N2CCN(Cc3cc(=O)n4nc(-c5ccccc5Cl)sc4n3)CC2)cc1,-1,/,8,-1,/,/
COc1ccccc1Nc1nc(N)nc(CN2CCN(Cc3ccccc3)CC2)n1,0,2%,-37*,-5,6%,9%
O=C1C(=C(O)c2ccccc2)C(=O)c2ccccc21,2,-11%,7,2,0%,31%
O=S(=O)(c1cccc(Cl)c1)n1c(/C=C/c2ccccc2Cl)nc2ccccc21,-2,/,-33*,-3,/,/
